Results reported in PubChem BioAssay AID1159580 (chemical genetic matrix, 2015).
Values joined by “and” are separate entries in the source; they are usually repeats but may differ in a detail not shown here. Equal entries are not always repeated. Hit rate of the full screen: of about 5,500 compounds, about 2,000 (36%) were called active. About 18% were inconclusive and are not listed. Rule as the data show it: active = normalized growth mostly below about 0.91 (no sharp cut-off); inconclusive = no clear call, values can overlap the other calls; inactive = mostly above about 0.92. The list shows a part of the results.

Experiment: chemical genetic growth profiling, strain panel (AID 1159580);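 also: tested at 20 µM; growth read once vehicle control cultures reached saturation at 30 °C; 1 = growth at the plate median or of vehicle wells; lower values mean less growth of the strain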
Settings: S. cerevisiae deletion strains, growth OD

Measured: normalized growth

Cc1nnc(NS(=O)(=O)c2ccc(N)cc2)s1
inactive: locus YAL021C, strain ccr4, hits give low values 0.982 | locus YAL026C, strain drs2, hits give low values 1.01 | locus YAL030W, strain snc1, hits give low values 0.986 | locus YBL061C, strain skt5, hits give low values 0.989 | locus YBR009C, strain hhf1, hits give low values 1.01 | locus YBR021W, strain FUR4, hits give low values 1.02 | locus YBR023C, strain chs3, hits give low values 1.02 | locus YBR171W, strain sec66, hits give low values 1 | locus YBR229C, strain ROT2, hits give low values 1 | locus YBR231C, strain swc5, hits give low values 0.99 | locus YBR279W, strain paf1, hits give low values 1 | locus YCL011C, strain gbp2, hits give low values 1.02 | locus YCL016C, strain dcc1, hits give low values 1 | locus YCL029C, strain bik1, hits give low values 0.992 | locus YCL061C, strain MRC1, hits give low values 1.01 | locus YCL069W, strain vba3, hits give low values 0.997 | locus YCR088W, strain abp1, hits give low values 1 | locus YDL005C, strain med2, hits give low values 1.02 | locus YDL035C, strain GPR1, hits give low values 1.02 | locus YDL040C, strain nat1, hits give low values 1.01 | locus YDL074C, strain BRE1, hits give low values 1.05 | locus YDL101C, strain DUN1, hits give low values 1 | locus YDL134C, strain PPH21, hits give low values 1.02 | locus YDL185W, strain tfp1, hits give low values 1 | locus YDL192W, strain arf1, hits give low values 1.01 | locus YDR001C, strain nth1, hits give low values 1.01 | locus YDR069C, strain doa4, hits give low values 0.992 | locus YDR101C, strain arx1, hits give low values 0.995 | locus YDR137W, strain rgp1, hits give low values 1.01 | locus YDR159W, strain sac3, hits give low values 0.979 | locus YDR162C, strain NBP2, hits give low values 1.03 | locus YDR195W, strain ref2 0.947 | locus YDR297W, strain sur2, hits give low values 1 | locus YDR318W, strain mcm21, hits give low values 1.02 | locus YDR334W, strain swr1, hits give low values 0.987 | locus YDR335W, strain msn5, hits give low values 0.999 | locus YDR388W, hits give low values 0.993 | locus YDR392W, strain spt3, hits give low values 1.04 | locus YDR502C, strain sam2, hits give low values 1.02 | locus YEL003W, strain gim4, hits give low values 1 | locus YEL037C, strain rad23, hits give low values 0.972 | locus YEL061C, strain CIN8 (second series), hits give low values 1.01 | locus YEL061C, strain CIN8, hits give low values 1.01 | locus YER015W, strain faa2, hits give low values 1 | locus YER016W, strain bim1, hits give low values 0.994 | locus YER110C, hits give low values 0.984 | locus YER111C, strain swi4, hits give low values 0.999 | locus YER155C, strain BEM2 (second series), hits give low values 0.99 | locus YER155C, strain BEM2, hits give low values 1 | locus YER167W, strain BCK2, hits give low values 1.01 | locus YFR010W, strain ubp6, hits give low values 1 | locus YGL078C, strain dbp3, hits give low values 1 | locus YGL086W, strain mad1, hits give low values 1 | locus YGL167C, strain pmr1, hits give low values 1 | locus YGL173C, strain kem1, hits give low values 0.985 | locus YGL227W, strain vid30, hits give low values 1.01 | locus YGL240W, strain doc1, hits give low values 1.02 | locus YGL248W, strain PDE1, hits give low values 1 | locus YGL253W, strain hxk2, hits give low values 1.01 | locus YGR135W, strain pre9, hits give low values 1 | locus YGR252W, strain gcn5, hits give low values 1.13 | locus YHR013C, strain ard1, hits give low values 0.998 | locus YHR027C, strain rpn1, hits give low values 1 | locus YHR030C, strain SLT2, hits give low values 1.01 and 0.969 | locus YHR079C, strain IRE1 (second series), hits give low values 0.96 | locus YHR079C, strain IRE1, hits give low values 0.971 | locus YHR094C, strain hxt1, hits give low values 0.981 | locus YHR129C, strain ARP1, hits give low values 1 | locus YHR142W, strain chs7, hits give low values 1.02 | locus YHR200W, strain rpn10, hits give low values 1.01 | locus YIL066C, strain RNR3, hits give low values 0.992 | locus YIL073C, strain SPO22, hits give low values 1.06 | locus YIL125W, strain kgd1, hits give low values 1.01 | locus YIR030C, strain dcg1, hits give low values 0.991 | locus YJL092W, strain hpr5, hits give low values 1 | locus YJL095W, strain BCK1 (second series), hits give low values 0.988 | locus YJL095W, strain BCK1, hits give low values 1.02 and 0.974 | locus YJL115W, strain asf1, hits give low values 1.01 | locus YJL129C, strain trk1, hits give low values 0.997 | locus YJL134W, strain LCB3, hits give low values 1.01 | locus YJL154C, strain vps35, hits give low values 1.01 | locus YJL164C, strain tpk1, hits give low values 1.01 | locus YJL166W, strain qcr8, hits give low values 1 | locus YJL168C, strain set2, hits give low values 0.988 | locus YJL187C, strain SWE1 (second series), hits give low values 1.01 | locus YJL187C, strain SWE1, hits give low values 1 | locus YJR043C, strain POL32, hits give low values 1.03 | locus YJR066W, strain TOR1, hits give low values 0.925 | locus YJR075W, strain HOC1, hits give low values 1.01
